Compound activity deposited in PubChem by National Center for Advancing Translational Sciences (NCATS).
This is a sample that favours compounds with a hit; in the whole collection about 7.5% have one here.
VACV mCherry inh: vaccinia inhibition (mCherry reporter); Vaccinia virus mCherry reporter infection, fluorescence; Potency, µM (series often up to 36.5 µM), without a hit: at the highest dose activity change, negative = inhibition, actives largely listed as inhibitors; 0.63% of 310,000 active; calls by dose curve; tested in A549 cells; note: potency is the fitted concentration of half-maximal effect; nearly all actives have a fitted effect of over 35% in size
HCV inh: inhibitors of hepatitis C virus infection | Huh7.5.1 HCVcc-Cre infection, luciferase reporter, 44 h | Potency, µM (top dose mostly 41.8 µM), for the others: at the highest dose activity change, negative = inhibition, actives largely listed as inhibitors | 3.4% of 340,000 active; note: potency is the fitted concentration of half-maximal effect
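Reporter virus HCVcc-Cre (~0.5 moi) infects cells exposed to compound; seeding density 1,000 cells/well with 4 h settling beforehand. Luminescence, 15 sec read, taken 44 h post-infection following a 15 min RT substrate incubation.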
FMDV antiviral: foot and mouth disease virus antiviral activity; 1.2% of 410,000 active; FMDV antiviral cell-based qHTS; Potency, µM (series often up to 57.9 µM), for inactives: at the top dose activity change, negative = inhibition, usual class: inhibitors; calls by dose curve; tested in HEK293T cells; note: read-out not given here; potency is the fitted concentration of half-maximal effect; nearly all actives have a fitted effect of over 45% in size
Vaccinia Venus: vaccinia inhibition (Venus reporter) | Vaccinia virus Venus reporter expression, fluorescence | Potency, µM (doses to about 36.5 µM), without a hit: top-dose activity change, negative = inhibition, actives largely listed as inhibitors | 0.46% of 330,000 active; calls by dose curve; tested in A549 cells; note: potency is the fitted concentration of half-maximal effect; nearly all actives have a fitted effect of over 30% in size
HCMV antiviral: inhibitors of human cytomegalovirus. HFF cells, HCMV-luciferase reporter, 72 h; active compounds read low. activity change, negative = inhibition, % at 57.5 µM. 4.5% of 410,000 active. AID 1259415; in the data active = activity change below about -60%; inconclusive = no clear call, values can overlap the other calls; inactive = above about -39%
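HFF cells seeded 16 h at 37C, treated with compounds, infected with luciferase-reporter HCMV at MOI 1 PFU/cell; luciferase read at 72 h post infection, normalized to buffer-only and Salinomycin controls.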
Giardia FBPA inh: inhibitors of Giardia lamblia fructose-1,6-bisphosphate aldolase; 0.71% of 290,000 active; Potency, µM (doses to about 59.6 µM), for the others: top-dose activity, negative = inhibition, actives largely listed as inhibitors; purified Giardia FBPA; note: potency is the fitted concentration of half-maximal effect; nearly all actives have a fitted effect of over 55% in size
Target sequence (A8B2U2 whole entry, looked up): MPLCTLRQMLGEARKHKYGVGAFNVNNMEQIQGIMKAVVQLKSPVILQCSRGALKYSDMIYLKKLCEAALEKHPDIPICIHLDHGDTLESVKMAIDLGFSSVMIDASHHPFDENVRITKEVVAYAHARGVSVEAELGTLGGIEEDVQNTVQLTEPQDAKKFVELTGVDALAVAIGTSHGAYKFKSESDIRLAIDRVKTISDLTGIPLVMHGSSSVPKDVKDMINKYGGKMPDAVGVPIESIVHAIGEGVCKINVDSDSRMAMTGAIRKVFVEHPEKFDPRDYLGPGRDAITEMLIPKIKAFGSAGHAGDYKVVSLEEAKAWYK
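40 nM FBPA preincubated 10 min at RT with compound (up to 57.5 uM final), then substrate plus GAPDH/TPI/NAD/arsenate coupling and diaphorase/resazurin added. Fluorescence read after 20 min at RT, 525/598 nm.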
Numbers without * were called inactive; i = inactive; ? = inconclusive; . = no result given; + = active, no number; ! = not confirmed by another sample; [ ] = dose if it differs, or a comment. Unless noted, calls come from the whole dose curve; as a rule, active = well fitted curve in the direction sought with a large enough effect; inconclusive = small, poorly fitted or top-dose-only effect, or another doubt; inactive = no such curve, though single readings can be large; an effect the other way counts as inactive or inconclusive. % is set by controls: 0 for no effect and ±100 for the full control effect.

SMILES	VACV mCherry inh	HCV inh	FMDV antiviral	Vaccinia Venus	HCMV antiviral	Giardia FBPA inh
O=C(C[C@H]1CC[C@@H]2[C@H](COC[C@@H](O)CN2C(=O)C2CC2)O1)NCc1ccccc1Cl	-4%	.	-2%	-1%	-31	.
CS(=O)(=O)c1cccc(NC(=O)C2CCCN2S(=O)(=O)c2ccc(F)cc2)c1 (stereo not given)	-7%	12%	-8%	10%	-2	4%
Cc1ccc(S(=O)(=O)N2CCOCC2)cc1C(=O)NC(=S)N1CC(C)CC(C)C1 (stereo not given)	.	1%	-25%	.	-32	?
O=C(NCCc1ccc(F)cc1)c1coc(=O)c(Br)c1	.	7%	35µM*	.	-78*	2%
Cc1ccc(C23CC4CC(CC(C(=O)N5CCN(C)CC5)(C4)C2)C3)cc1	.	2.5µM*	?	.	0	10%
CC(C)Cn1c(N)c(C(=O)COC(=O)c2cc(C(F)(F)F)nc3ccccc23)c(=O)n(C)c1=O	?	?	28µM*	?	-3	-14%
CCC(=O)N1CCc2cc(CNS(=O)(=O)c3cc(Cl)ccc3OC)ccc21	-13%	.	54%	-4%	-23	.
CN(Cc1ccccc1Cl)C(=O)CNC(=O)C12CC3CC(CC(C3)C1)C2	.	-8%	-8%	.	19	.
C=CCc1ccc(OCCCCNC(C)CC)c(OC)c1 (stereo not given)	-8%	8.9µM*	-8%	-14%	-21	-17%
O=C1CCCC(C(C(=O)OCc2ccccc2)C(=O)OCc2ccccc2)C1 (stereo not given)	.	.	.	.	.	0%
COc1ccc(CCN(C)C(=O)Cc2ccc(-c3ccccc3)cc2)cc1OC	?	2.5µM*	?	-19%	-76*	-2%
CC(Sc1nc(-c2ccc(F)cc2)cs1)C(=O)N1c2ccccc2CC1C (stereo not given)	-2%	22µM*	?	-8%	-9	0%
CCOc1ncccc1C(=O)OCc1csc(CC(=O)Nc2ccccc2C)n1	.	-24%	-10%	.	?	.
CC(=O)N/C(=C/C(C)C)c1ccccc1	i	6%	4%	-12%	-28	.
Cc1c(NC(=O)CSc2nnc3c4ccccc4n(CCc4ccccc4)c3n2)c(=O)n(-c2ccccc2)n1C	.	?	?	?	-85*	0%
O=c1c(-c2ccc(O)cc2)coc2cc(O)ccc12	?	2%	29%	0.63µM*!	26	6%
COc1cc(/C=C/c2ccc3c(Br)cc(Br)c(O)c3n2)ccc1O	.	8.9µM*	?	.	-100*	?
Cc1cccc(NC(=O)CSc2nc3ccc(NC(=O)c4ccco4)cc3s2)c1	-7%	.	25µM*	-5%	?	.
CCCN(CC(=O)Nc1ccccc1OC)C(=O)c1ccncc1	i	24%	-15%	-2%	?	-7%
Cc1cccc(C(=O)Nc2cccc3cccnc23)c1	.	-5%	65%	.	120	-7%
CCC1Nc2ncnc(N3CCN(c4ccccc4)CC3)c2N(Cc2ccccc2)C1=O (stereo not given)	-19%	?	?	-28%	12	.
CCC1(c2ccccc2)CN(C)C1=O (stereo not given)	i	.	-22%	-11%	-79*	.
CC[C@@H](C)C(NC(=O)OC(C)(C)C)c1cn([C@@H](Cc2cc3ccccc3[nH]2)C(=O)N2CCN(C(=O)OC(C)(C)C)CC2)nn1 (stereo not given in full)	-23%	?	?	?	7	-5%
Cc1ccc(Cl)cc1NC(=O)N(C)CCOC(=O)Nc1cccc(Cl)c1	.	.	.	.	-9	.
CCN(CC)c1nc(C#N)nc(N2CCOCC2)n1	-13%	.	.	-24%	.	.
SMILES	VACV mCherry inh	HCV inh	FMDV antiviral	Vaccinia Venus	HCMV antiviral	Giardia FBPA inh
CC(C)=CC(=O)O[C@@H]1Cc2cc3ccc(=O)oc3cc2OC1(C)C	-13%	3.2µM*	-12%	-18%	8	.
CC(Sc1ccccc1)C(=O)N1CCN(S(=O)(=O)c2ccccc2)CC1 (stereo not given)	-20%	26%	-28%	-13%	-63*	.
CCC1CN(CCNC(=O)c2ccnc(Cl)c2)Cc2cc(OC)ccc2O1 (stereo not given)	-6%	.	66%	-4%	.	.
COc1ccc(CCNC(=O)/C(C#N)=C/c2ccc(OCC(=O)NCC3CCCO3)cc2)cc1OC (stereo not given)	-5%	1%	?	-7%	-23	-3%
CC(=O)OCC[C@H](NS(=O)(=O)OCC(Cl)(Cl)Cl)c1ccccc1	-32%	9%	-10%	-9%	18	-3%
CCOc1ccc(CN(C)C(=O)CNC(=O)C2CCCCC2)cc1	15%	-12%	-16%	-10%	48	.
COc1ccccc1NS(=O)(=O)c1cccc(NC(=O)Nc2ccc(Cl)cc2)c1	i	?	?	?	-85*	-15%
O=C(CN1CCCC1)Nc1cc(C(F)(F)F)ccc1Cl	i	5%	-7%	-3%	1	5%
CCOC(=O)c1c(C)n(OCc2ccccc2)c2ccc3nonc3c12	-10%	?	.	-12%	-13	-10%
CCOc1ccc(CCNC(=O)c2cc3c(=O)n(CC)c4ccccc4c3s2)cc1OCC	-5%	.	0%	-2%	2	.
O=C(Cc1c[nH]c2ccccc12)N1CCN(S(=O)(=O)c2cccc(Cl)c2Cl)CC1	.	19%	?	.	44	.
N#CC1=C2N=C(N)c3ccccc3N2C2=C(C(=O)CCC2)C1c1ccc(F)cc1 (stereo not given)	.	13µM*	-10%	.	-18	-11%
Nc1cccc(Nc2nc(OC(C(F)(F)F)C(F)(F)F)nc(OC(C(F)(F)F)C(F)(F)F)n2)c1	-33%[1.46 µM]	?	-24%	28µM*	-107*	-17%
CC[C@]12CCCN3CCc4c(n(c5ccccc45)[C@@](O)(C(=O)OC)C1)[C@@H]32	i	-5%	-24%	-4%	-33	.
CCCCC(=O)N(CCOC)c1nnc(-c2cccnc2)s1	i	24%	20%	-2%	-16	-10%
CC(=O)C1=C(O)C(=O)N(Cc2ccccc2)C1c1ccc(F)cc1 (stereo not given)	.	13%	-11%	.	-77*	18%
Cc1ccc2c(C)c(C(=O)Nc3ccc(S(=O)(=O)Nc4onc(C)c4C)cc3)oc2c1	-5%	0.5µM*	-11%	9%	-30	-6%
O=c1c2ccccc2nc(/C=C/c2ccc([N+](=O)[O-])o2)n1CCCO	?	2.2µM*	?	?	-108*	-11%
COc1ccc(NC(=O)C2CC(=O)N(CCc3ccc(Cl)cc3)C2)cc1 (stereo not given)	-2%	-17%	-3%	-23%	-86*	.
Nc1nc(-c2ccc(-c3ccccc3)cc2)cs1	?	10µM*	9%	?	-1	-2%
O=C(CNC(=O)N1CC(=O)Nc2ccccc21)Nc1nccs1	.	28%	-18%	.	26	11%
CCn1cc([N+](=O)[O-])c(C(=O)N2N=C(c3ccc4ccccc4c3)CC2c2ccccc2O)n1 (stereo not given)	?	10µM*	-13%	?	82	0%
